High-throughput results: PubChem, The Scripps Research Institute Molecular Screening Center
Rows were chosen to be rich in hits. Some 2.5% of all compounds tested hit in one or more screens of this group.
MBD2 DNA inh: inhibitors of MBD2 binding to methylated DNA, primary screen, biochemical, TR-FRET, DNA-binding domain, human; 370,000 tested, 0.31% active; Methyl-CpG-binding domain protein 2 (Homo sapiens), Q9UBB5; inhibition, % at 4.4 µM; MBD2 binding to methylated oligonucleotide; in the data active = inhibition above about 13%
PRMT1 FP inh: PRMT1 methyltransferase inhibitors, primary screen, biochemical, fluorescence polarization | 370,000 tested, 1.3% active | Protein arginine N-methyltransferase 1 (Homo sapiens), Q99873 | recombinant PRMT1, activity-based probe fluorescence polarization | inhibition, % at 2.79 µM;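 active = inhibition above about 21% made by adding two undisclosed values, limit read from the data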
UHRF1 binding: UHRF1 methylated DNA binding inhibitors, primary screen, counter-screen for MBD2 inhibitor project, biochemical, TR-FRET, human UHRF1, single concentration. 370,000 tested, 0.75% active. AID 687016, 2013. inhibition, % at 4.4 µM. UHRF1 binding to methylated oligo; in the data active = inhibition above about 21%;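 also: UHRF1 SRA domain binding a hemimethylated CpG hairpin DNA probe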
LEDGF integ inh: blockers of LEDGF/p75-dependent integrase strand transfer – biochemical, TR-FRET, high throughput, primary screen | HIV-1 integrase (with human LEDGF/p75) | TR-FRET IN-LEDGF/p75 DNA integration, Eu/Cy5 | inhibition, % at 3.7 µM | 370,000 tested, 0.64% active | AID 743269, 2014;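 active = inhibition above the screen-wide mean plus 3 SD, cut at about 13% in these data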;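 also: signal is the Cy5 over europium emission ratio at 671 and 618 nm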
PRMT1 inh conf: PRMT1 methyltransferase inhibitors, confirmation, biochemical, fluorescence polarization, triplicate | recombinant His-PRMT1, activity-based probe fluorescence polarization | 3,300 tested, 42% active | shares compounds with PRMT1 FP inh | inhibition, % at 2.79 µM;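 active = mean inhibition across replicates above the hit cutoff derived for the earlier primary screen, cut at about 22% in these data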
Numbers stand for hits; 0 = inactive; - = no result given.

SMILES	MBD2 DNA inh	PRMT1 FP inh	UHRF1 binding	LEDGF integ inh	PRMT1 inh conf
CCCNC(=O)N(C)C[C@@H]1Oc2cc(C#C[C@H](C)O)ccc2S(=O)(=O)N([C@H](C)CO)C[C@H]1C	0	0	0	0	-
CCN(CC)CCCNC(=O)c1cc2c(-c3cccc(OC)c3)nn(C)c2s1	0	0	0	0	-
C=CCn1c(-c2ccccc2)nc(=S)c2c1CC(C)(C)OC2	0	0	0	0	-
CN1/C(=C\C(=O)c2cccnc2)Sc2ccccc21	0	31.4	0	0	0
S=c1[nH]nc(-c2cc(-c3ccco3)[nH]n2)n1-c1cccc2ccccc12	0	36.3	0	0	33.2
CC(C)NC(=O)c1csc([C@@H]2O[C@H](CO)[C@H](O)[C@H](O)[C@H]2O)n1	0	0	0	0	-
COc1ccc(S[C@]2(C(=O)N3CCN(C(C)=O)CC3)CC(=O)N(C(=O)c3ccccc3)[C@@H]2c2ccc(OC)cc2)cc1	0	83	0	0	82
CC1=C(C(=O)N(C)C)CC(CC(=O)NC2CCCCC2)C(=O)N1Cc1ccccc1 (configuration not stated)	0	0	0	0	-
COc1ccc(CCNC(=O)CC2SC(=NCCc3ccccc3)NC2=O)cc1 (configuration not stated)	0	26	0	0	0
CN(C(=O)COC(=O)c1cc2ccccc2oc1=O)C1CCCCC1	0	26.6	0	0	0
CC1=CC(=O)C(C(C)=Nc2ccccc2Cl)C(=O)O1 (configuration not stated)	0	0	0	0	-
COc1ccccc1C(=O)N1CCCC(c2nc(-c3cccs3)no2)C1 (configuration not stated)	0	0	0	0	-
NC(=O)CN1C(=O)/C(=c2\sc3nc(=O)c(Cc4ccccc4)nn3c2=O)c2ccccc21	0	45.1	0	0	39.6
CC(=O)c1cccc(NC(=O)/C(=C/c2ccco2)NC(=O)c2ccco2)c1	0	45.6	0	0	26.6
Cc1oc(CC(C)C)cc1C(=O)NCCCC(=O)O	0	0	0	0	-
S=C1NC2=C(CCC/C2=C\c2ccc(Cl)cc2)C(c2ccc(Cl)cc2)N1 (configuration not stated)	0	27	0	0	0
O=C1C(=C2CCCCC2)SC(=S)N1Cc1ccco1	0	44	0	0	39
C=CCNc1nc2cc(-c3cccc(NC(C)=O)c3)sc2c(=O)n1C	0	0	0	0	-
COc1ccc(OC)c(CCNC(=O)CCCc2nnc3n(C)c(=O)c4sccc4n23)c1	0	0	0	0	-
CCn1nc(C)cc1-c1nnc(Sc2ncc([N+](=O)[O-])s2)n1C	0	55	0	0	63
Cc1cccc(NC(=O)CSc2nnc(-c3ccco3)c(-c3ccco3)n2)c1	0	42	0	0	52
FC(F)(F)c1ccccc1Cc1c(-c2ccco2)nc2ccc(Cl)cn12	0	34.6	0	0	0
O=C(O)c1cc(O)c2c(c1)[C@@H]([C@H]1c3cc(C(=O)O)cc(O)c3C(=O)c3c(O[C@@H]4O[C@H](CO)[C@@H](O)[C@H](O)[C@H]4O)cccc31)c1cccc(OC3O[C@H](CO)[C@@H](O)[C@H](O)[C@H]3O)c1C2=O (some centres not stated)	38	32	80	74	0
Cc1nn(-c2ccc(C(=O)O)cc2)c(C)c1Cl	0	0	0	0	-
Cc1nc2c([nH]1)C1(CCN(Cc3ccccc3)CC1)C(C#N)=C(N)O2	0	42	0	0	0
SMILES	MBD2 DNA inh	PRMT1 FP inh	UHRF1 binding	LEDGF integ inh	PRMT1 inh conf
COc1ccnc(CS(=O)c2nc3cc(C(O)(F)F)ccc3[nH]2)c1OC (configuration not stated)	0	0	0	0	-
Cc1snc(SCC(=O)c2ccc(F)cc2)c1C#N	0	0	0	0	-
CCc1ccc(N2C(=O)CC(N3CCC(C(=O)OC)CC3)C2=O)cc1 (configuration not stated)	0	44.0	0	0	0
Cc1cn([C@H]2C[C@H](O)[C@@H](CNC(=O)[C@H](N)Cc3cscn3)O2)c(=O)[nH]c1=O	0	0	0	0	-
COc1cccc(/C=N/N2C(=O)CSC2=S)c1O	0	38	0	0	53
O=C1CCCC2=C1C(c1ccccc1)NC(=S)N2 (configuration not stated)	0	0	0	0	-
COc1ccc2[nH]c(S(=O)Cc3ncc(C)c(OC)c3C)nc2c1 (configuration not stated)	0	34	0	0	0
